According to publication PMC8384837, “Expanding the binding specificity for RNA recognition by a PUF domain”:

Experiments:
Experiment in all cases: yeast three-hybrid, YBZ-1, SC-Leu-His + 0.5 mM 3-AT, 4 days
Details in all cases: tags: N-Gal4 AD-HA kept; label: inside an RPR1-promoter hybrid RNA with tandem MS2 sites; ssRNA
[1] = target: PUM1 PUF domain R5-KNG (Homo sapiens, UniProt Q14671 828-1176, C1007K;R1008N;Q1011G)
How it was run: (§1)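 Repeat regions from input (SC-Leu) and selection (SC-Leu-His + 0.5 mM 3-AT) plates were PCR-amplified and Illumina-sequenced after four days of growth. The cells were strain YBZ-1 with a LexA–MS2 coat fusion and a HIS3 reporter, co-expressing Pumilio-1 PUF domain libraries and matching RNA elements from a centromeric plasmid. The interaction score is the log change in variant frequency from input to selection, taken in log2 with a pseudocount of 1 for absent variants.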

[2] = target: PUM1 PUF domain R7-KWH (Homo sapiens, UniProt Q14671 828-1176, S1079K;N1080W;E1083H)
How it was run: as §1

[3] = target: PUM1 PUF domain R3-SRG (Homo sapiens, UniProt Q14671 828-1176, C935S;Q939G)
How it was run: as §1

[4] = target: PUM1 PUF domain R3-LCR (Homo sapiens, UniProt Q14671 828-1176, C935L;R936C;Q939R)
How it was run: as §1

[5] = target: PUM1 PUF domain R5-TQG (Homo sapiens, UniProt Q14671 828-1176, C1007T;R1008Q;Q1011G)
How it was run: as §1

[6] = target: PUM1 PUF domain R5-KQG (Homo sapiens, UniProt Q14671 828-1176, C1007K;R1008Q;Q1011G)
How it was run: as §1

[7] = target: T1, PUM1 PUF domain R6-VFT (Homo sapiens, UniProt Q14671 828-1176, N1043V;Y1044F;Q1047T)
T1 sequence: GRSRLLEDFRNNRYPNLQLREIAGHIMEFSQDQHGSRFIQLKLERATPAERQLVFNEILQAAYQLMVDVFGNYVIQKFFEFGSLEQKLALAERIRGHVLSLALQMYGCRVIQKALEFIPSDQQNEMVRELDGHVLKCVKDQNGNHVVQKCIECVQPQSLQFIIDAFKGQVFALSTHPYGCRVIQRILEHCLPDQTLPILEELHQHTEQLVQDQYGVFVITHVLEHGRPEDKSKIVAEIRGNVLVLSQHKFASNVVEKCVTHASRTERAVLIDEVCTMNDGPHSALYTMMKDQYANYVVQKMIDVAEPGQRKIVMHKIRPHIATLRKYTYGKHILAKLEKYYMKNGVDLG
How it was run: as §1

[8] = target: PUM1 PUF domain R4-EFG (Homo sapiens, UniProt Q14671 828-1176, N971E;H972F;Q975G)
How it was run: as §1

[9] = target: PUM1 PUF domain R3-RIK (Homo sapiens, UniProt Q14671 828-1176, C935R;R936I;Q939K)
How it was run: as §1

[10] = target: PUM1 PUF domain R3-RQL (Homo sapiens, UniProt Q14671 828-1176, C935R;R936Q;Q939L)
How it was run: as §1

For “GGCUAGAACUAGUGGAUCCCCCGGCGCCCGGCGGCUCGAGCCCGGGUAAGUGUUAAUAGUCUGCAUGCCGCCGGGCGCCAUGCCUGCAGGUCGACUCUAGAAAACAUG”, the binding signal [1] was 4.33 log2 enrichment (interaction score).

“GGCUAGAACUAGUGGAUCCCCCGGCGCCCGGCGGCUCGAGCCCGGGUAAGUCUAAAUAGUCUGCAUGCCGCCGGGCGCCAUGCCUGCAGGUCGACUCUAGAAAACAUG” was tested, and the binding signal [2] was 5.07 log2 enrichment (interaction score).

For “GGCUAGAACUAGUGGAUCCCCCGGCGCCCGGCGGCUCGAGCCCGGGUAAGUGUAAGUAGUCUGCAUGCCGCCGGGCGCCAUGCCUGCAGGUCGACUCUAGAAAACAUG”, the binding signal [3] was 2.65 log2 enrichment (interaction score) and the binding signal [4] was 3.54 log2 enrichment (interaction score).

With “GGCUAGAACUAGUGGAUCCCCCGGCGCCCGGCGGCUCGAGCCCGGGUAAGUGUGAAUAGUCUGCAUGCCGCCGGGCGCCAUGCCUGCAGGUCGACUCUAGAAAACAUG” the binding signal [5] was 2.63 log2 enrichment (interaction score).

With “GGCUAGAACUAGUGGAUCCCCCGGCGCCCGGCGGCUCGAGCCCGGGUAAGUGUCAAUAGUCUGCAUGCCGCCGGGCGCCAUGCCUGCAGGUCGACUCUAGAAAACAUG” the binding signal [1] was 2.59 log2 enrichment (interaction score) and the binding signal [6] was 3.41 log2 enrichment (interaction score).

“GGCUAGAACUAGUGGAUCCCCCGGCGCCCGGCGGCUCGAGCCCGGGUAAGUAUAAAUAGUCUGCAUGCCGCCGGGCGCCAUGCCUGCAGGUCGACUCUAGAAAACAUG” was tested, and the binding signal [2] was 2.68 log2 enrichment (interaction score).

In the case of “GGCUAGAACUAGUGGAUCCCCCGGCGCCCGGCGGCUCGAGCCCGGGUAAGUGUAAAUAGUCUGCAUGCCGCCGGGCGCCAUGCCUGCAGGUCGACUCUAGAAAACAUG”, the binding signal [3] is reported as 4.45 log2 enrichment (interaction score), the binding signal [7] is reported as 2.21 log2 enrichment (interaction score) and the binding signal [5] is reported as 0.76 log2 enrichment (interaction score). The binding signal [8] was 3.99 log2 enrichment (interaction score).

For “GGCUAGAACUAGUGGAUCCCCCGGCGCCCGGCGGCUCGAGCCCGGGUAAGUGUAAUUAGUCUGCAUGCCGCCGGGCGCCAUGCCUGCAGGUCGACUCUAGAAAACAUG”, the binding signal [9] was 2.73 log2 enrichment (interaction score), the binding signal [10] was 3.54 log2 enrichment (interaction score) and the binding signal [4] was 1.28 log2 enrichment (interaction score).

“GGCUAGAACUAGUGGAUCCCCCGGCGCCCGGCGGCUCGAGCCCGGGUAAGUGAAAAUAGUCUGCAUGCCGCCGGGCGCCAUGCCUGCAGGUCGACUCUAGAAAACAUG” was tested, and the binding signal [7] was 6.61 log2 enrichment (interaction score).

With “GGCUAGAACUAGUGGAUCCCCCGGCGCCCGGCGGCUCGAGCCCGGGUAAGUGUAUAUAGUCUGCAUGCCGCCGGGCGCCAUGCCUGCAGGUCGACUCUAGAAAACAUG” the binding signal [8] was 1.18 log2 enrichment (interaction score).
